HT1080NT lethal: kills 2HG-producing HT-1080-NT fibrosarcoma cells; AID 686970; HT-1080-NT fibrosarcoma viability, CellTiter-Glo ATP luminescence, 48 h; Potency, µM (doses to about 46.1 µM), for the others: at the highest dose activity, negative = less viability, most hits filed as cytotoxic; actives 1.6% (n = 360,000);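 further: NT is the 2HG producing partner of a matched IDH1 knockdown line; potency means the concentration at half of the fitted maximal effect; 0% = DMSO-treated cells and -100% = media-only wells without cells; nearly all actives have a fitted effect of over 55% in size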
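Fibrosarcoma NT cells, 750 per well in 5% FBS RPMI, were exposed to compound for 48 hours. Viability: CellTiter-Glo luminescence.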
DT40 TDP1 CPT: growth inhibition of DT40 Tdp1-/-;hTDP1 cells with camptothecin (screen for TDP1 inhibitors). chicken DT40 Tdp1-/-;hTDP1 cells + 20 nM CPT, ATP luminescence, 48 h. Potency, µM (top dose mostly 46.2 µM), for inactives: at the highest dose activity change, negative = growth inhibition, usual class: inhibitors. actives 12% (n = 420,000); further: potency means the concentration at half of the fitted maximal effect; nearly all actives have a fitted effect of over 55% in size
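Chicken DT40 Tdp1-/- cells stably complemented with human TDP1 were seeded at 400 cells/well in medium containing 20 nM camptothecin, exposed to pin-transferred compounds, and grown at 37 °C for at least 48 hr. Viability was read as ATP luminescence.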
DT40 TDP1 no CPT: qHTS for Inhibitors of human tyrosyl-DNA phosphodiesterase 1 (TDP1): qHTS in cells in absence of CPT. Potency, µM (highest dose often 46.2 µM), inactives show at the highest dose activity change, negative = growth inhibition, actives largely listed as inhibitors. DT40 Tdp1-/- hTDP1 cells, no CPT, ATP luminescence, 48 h. actives 15% (n = 420,000); further: potency means the concentration at half of the fitted maximal effect; nearly all actives have a fitted effect of over 55% in size
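Growth kinetics read by CellTiter-Glo luminescence after ≥48 hr at 37 °C. Cells: DT40 Tdp1-/- stably carrying human TDP1, 400 per well, compound exposure in the absence of CPT (DMSO vehicle).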
IL1B secr inh: inflammasome signaling inhibition, IL-1 beta readout | THP-1 LPS/ATP IL-1B secretion, AlphaLISA, 16 h; hits give low values | activity change, % at 57.5 µM | actives 4.7% (n = 360,000) | AID 743279; in the data active means activity change below about -50%; inconclusive means mostly about -30% to -49%
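Secreted IL-1B measured by AlphaLISA bead assay after 16 h compound exposure of THP-1 cells; compounds (final up to 57.5 uM) added 1 h before LPS (250 ng/mL) and ATP (1.25 mM) stimulation; lower signal means less secretion.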
HT1080 IDH1KD tx: HT-1080 IDH1 knockdown cell toxicity (counter line). HT-1080 IDH1 knockdown viability, ATP luminescence, 48 h. Potency, µM (highest dose often 46.1 µM), for inactives: at the top dose activity, negative = toxicity, usual class: cytotoxic. actives 2% (n = 360,000). AID 686971;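 further: potency means the concentration at half of the fitted maximal effect; 0% = DMSO wells and -100% = cell-free medium wells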
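IDH1KD HT-1080 cells, 750/well, RPMI + 5% FBS; compound pinned after 2 h settling; 48 h, 37 °C; CellTiter-Glo luminescence; % activity normalised to DMSO and no-cell wells; curves fitted, classed by r2 and efficacy.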
The depositor's hits bear a star; u = inconclusive; x = not tested or not shown; ! = not active in a repeat; [ ] = another dose, or the depositor's remark. Hits are enriched below; roughly 19% of the tested compounds scored in any of these assays. Unless noted, the call rests on the fitted dose curve; in most records, active means well fitted curve in the direction sought with a large enough effect; inconclusive means small, poorly fitted or top-dose-only effect, or another doubt; inactive means no such curve, though single readings can be large; an effect the other way counts as inactive or inconclusive. Unless noted, on the % scale 0 is the no-effect control and ±100 the full control effect.

SMILES | HT1080NT lethal | DT40 TDP1 CPT | DT40 TDP1 no CPT | IL1B secr inh | HT1080 IDH1KD tx
CCOc1ccc(N2C(N)=NC(N)=NC2(C)C)cc1 | u | u | 6.5µM* | 13 | 10µM*
C=Cc1ccc(Cn2c(C(=O)O)c(CNCc3ccccc3)c3ccc(OC)cc32)cc1 | x | u | 15µM* | x | x
O=C(/C=C/c1ccc(O)c(O)c1)OCCc1ccccc1 | u | 1.5µM* | 1µM* | -25 | u
COc1cc2c(cc1NC(=O)CN1C(=O)NC3(CCc4ccccc43)C1=O)oc1ccccc12 (centres undefined) | 23µM* | u | u | -17 | 15µM*
COc1ccc(NC(=O)CSc2ccc3nnc(-c4ccccn4)n3n2)cc1OC | -1% | 6% | 11% | 9 | 7%
O=C1CSC(c2cccnc2)N1c1ccccc1 (centres undefined) | -1% | -9% | -18% | 9 | 1%
CCc1nc2c(OCc3ccccc3OC)cccn2c1N(C)C(=O)C(C)C | 2% | u | u | 35 | 2%
COc1cc(C(=O)N=c2sccn2C)c([N+](=O)[O-])cc1OC | 12% | -10% | 6% | -4 | -1%
Cc1ccc2nc3c(cc(C(=O)NC4CCCCC4)c(=N)n3C3CCCCC3)c(=O)n2c1 | 1% | u | 15µM* | 6 | u
CC(=O)OC(c1nc2ccccc2c(=O)n1C1CC2(OC1=O)c1ccccc1N1C(=O)C(C)(C)N(O)C12)C(C)C (centres undefined) | -4% | 16µM* | 21µM* | 4 | 0%
CCn1nnnc1-c1ccc(OC)c(S(=O)(=O)NCCc2ccccc2)c1 | 3% | -7% | -14% | -11 | 0%
O=C(CSc1n[nH]c(-c2ccccc2)n1)N1CCN(c2ccc(F)cc2)CC1 | x | u | 23µM* | x | x
CCC(C)(C)n1nnnc1C(c1ccc(O)cc1)N1CCc2ccccc2C1 (centres undefined) | 0% | -16% | -17% | 31 | -8%
O=C(O)c1nn(Cc2csc(-c3ccccc3)n2)c(=O)c2ccccc12 | 18% | u | 12µM* | 5 | 10%
CC(C)CCN1CCC(Cc2ccccc2)(NC(=O)c2ccccc2)C1=O (centres undefined) | 5% | u | u | -25 | 14%
CC(C)(C)c1ccc(SC2=C[C@@]3(O)CC[C@@H](O)[C@@](Sc4ccc(C(C)(C)C)cc4)(C2=O)[C@H]3O)cc1 | 16µM* | 4.6µM* | 3.3µM* | -90* | 15µM*
COc1cccc(CNC(=O)CN2C(=O)CC(c3ccccc3)=Nc3ccccc32)c1 | 15% | -26% | 1% | -7 | 4%
COc1cc(C)c(Br)cc1S(=O)(=O)NCc1ccccc1 | 2% | 1% | 9% | 16 | 18%
COc1ccc(CN(C)C(=O)C2CSC3(C)CCC(=O)N23)c(OC)c1 (centres undefined) | -5% | 12µM* | 15µM* | 0 | -4%
O=C(CCc1nnc(-c2ccc3c(c2)OCO3)o1)N1CCC(c2ccc(F)cc2)C1 (centres undefined) | u | -22% | -33% | 45 | -9%
COc1ccc(Cn2nnc(C(=O)Nc3ccc4c(c3)OCCO4)c2N)cc1Br | -22% | 18µM* | 2.6µM* | 0 | u
O=C(CSc1nc2ccccc2[nH]1)c1ccc(Cl)s1 | 5% | -2% | -1% | 3 | 6%
COc1ccccc1CN(Cc1cccnc1)S(=O)(=O)c1ccc(-n2cnnn2)c(OC)c1 | 1% | -2% | 21µM* | -12 | -1%
CCN(CC)C(=O)NC(c1ccc(C)c(F)c1)C(Cl)(Cl)Cl (centres undefined) | -1% | 16µM* | 16µM* | -4 | -5%
CC(C)C1NCCc2c1sc1ccccc21 (centres undefined) | -22% | -3% | u | -50* | -27%
Cc1ccc(NC(=O)Cn2cc3c(n2)CCC(C)C3)cc1C (centres undefined) | x | -24% | 0% | x | x
O=C(CSc1nnc(COc2cccc3cccnc23)o1)N1CCCC1 | 3% | -4% | -27% | 14 | 3%
CCOC(=O)C1CCN(c2cc3c(cc2NC(=O)c2ccccc2)n(C)c(=O)n3C)CC1 | -8% | 21µM* | 8.2µM* | 9 | 5%
CCOc1ccccc1N(CC(=O)Nc1ccc(OC)cc1OC)S(=O)(=O)c1ccccc1 | 9% | u | 26µM* | 0 | -10%
